Legend:
Assay in all cases: log2 ratio of Biotin-Ahx-Ub-VS probe labelling (fragment/DMSO); higher = less target engagement (more negative = stronger competition), active = hit call of the paper (q ≤ 0.05, log2 ratio ≤ -1)
Details in all cases: compound concentration: 200 uM; treatment time: 3 h
USP9X = USP9X (UniProt Q93008)
In short: (§1)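 HEK293T lysate (495 µg per sample, in Tris/CHAPS/IGEPAL buffer with protease inhibitors) was exposed in triplicate for 3 h to fragment at 200 µM or to vehicle, then to Biotin-Ahx-Ub-VS at 0.5 µM final for 1 h. Labelled DUBs were enriched on NeutrAvidin, digested with LysC and trypsin, and analysed by diaPASEF LC-MS/MS. Spectronaut label-free quantities were normalised to the global median, and values are average log2 ratios of fragment over vehicle from an unpaired t-test. Only proteins with ≥2 unique peptides were used.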

UniProt O00487 = molecular target: UniProt O00487
In short: as §1

UniProt O00507 = molecular target: UniProt O00507
In short: as §1

UniProt P51784 = molecular target: UniProt P51784
In short: as §1

UniProt Q5T2D3 = molecular target: T1, UniProt Q5T2D3
T1 sequence (whole entry): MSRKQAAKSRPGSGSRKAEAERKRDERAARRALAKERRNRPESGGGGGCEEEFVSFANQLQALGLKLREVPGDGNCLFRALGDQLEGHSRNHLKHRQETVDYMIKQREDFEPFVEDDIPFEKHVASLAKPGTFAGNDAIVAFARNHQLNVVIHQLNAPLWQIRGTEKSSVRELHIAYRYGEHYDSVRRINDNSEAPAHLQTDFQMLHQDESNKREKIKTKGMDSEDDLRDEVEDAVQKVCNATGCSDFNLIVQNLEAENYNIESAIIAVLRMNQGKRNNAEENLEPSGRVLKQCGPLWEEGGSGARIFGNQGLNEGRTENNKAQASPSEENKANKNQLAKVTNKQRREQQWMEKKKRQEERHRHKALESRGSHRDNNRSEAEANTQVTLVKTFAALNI
In short: as §1

UniProt Q8TE49 = molecular target: T2, UniProt Q8TE49
T2 sequence (whole entry): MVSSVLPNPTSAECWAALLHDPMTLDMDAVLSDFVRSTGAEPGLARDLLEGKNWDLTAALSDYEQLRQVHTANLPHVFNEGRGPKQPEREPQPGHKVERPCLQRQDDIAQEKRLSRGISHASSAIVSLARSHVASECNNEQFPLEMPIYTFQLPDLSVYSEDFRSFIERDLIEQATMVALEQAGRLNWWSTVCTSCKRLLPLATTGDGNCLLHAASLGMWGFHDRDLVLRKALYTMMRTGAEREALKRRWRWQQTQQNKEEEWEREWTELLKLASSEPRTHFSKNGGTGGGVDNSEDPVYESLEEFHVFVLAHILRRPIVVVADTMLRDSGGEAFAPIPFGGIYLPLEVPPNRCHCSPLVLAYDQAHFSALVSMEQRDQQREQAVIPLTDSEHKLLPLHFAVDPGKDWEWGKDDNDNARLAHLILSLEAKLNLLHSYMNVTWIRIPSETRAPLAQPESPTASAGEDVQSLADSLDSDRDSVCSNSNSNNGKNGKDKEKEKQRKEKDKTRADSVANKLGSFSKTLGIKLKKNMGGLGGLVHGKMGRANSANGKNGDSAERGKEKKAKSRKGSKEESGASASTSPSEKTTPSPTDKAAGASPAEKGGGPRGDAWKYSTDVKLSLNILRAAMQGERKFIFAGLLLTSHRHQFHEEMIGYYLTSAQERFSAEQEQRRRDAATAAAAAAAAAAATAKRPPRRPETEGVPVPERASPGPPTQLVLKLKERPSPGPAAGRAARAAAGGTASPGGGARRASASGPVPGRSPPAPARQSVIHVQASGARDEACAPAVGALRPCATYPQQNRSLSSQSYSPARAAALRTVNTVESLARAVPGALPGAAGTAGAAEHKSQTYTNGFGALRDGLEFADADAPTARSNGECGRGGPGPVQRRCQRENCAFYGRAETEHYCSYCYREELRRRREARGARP
In short: as §1

UniProt Q9P2H5 = molecular target: T3, UniProt Q9P2H5
T3 sequence (whole entry): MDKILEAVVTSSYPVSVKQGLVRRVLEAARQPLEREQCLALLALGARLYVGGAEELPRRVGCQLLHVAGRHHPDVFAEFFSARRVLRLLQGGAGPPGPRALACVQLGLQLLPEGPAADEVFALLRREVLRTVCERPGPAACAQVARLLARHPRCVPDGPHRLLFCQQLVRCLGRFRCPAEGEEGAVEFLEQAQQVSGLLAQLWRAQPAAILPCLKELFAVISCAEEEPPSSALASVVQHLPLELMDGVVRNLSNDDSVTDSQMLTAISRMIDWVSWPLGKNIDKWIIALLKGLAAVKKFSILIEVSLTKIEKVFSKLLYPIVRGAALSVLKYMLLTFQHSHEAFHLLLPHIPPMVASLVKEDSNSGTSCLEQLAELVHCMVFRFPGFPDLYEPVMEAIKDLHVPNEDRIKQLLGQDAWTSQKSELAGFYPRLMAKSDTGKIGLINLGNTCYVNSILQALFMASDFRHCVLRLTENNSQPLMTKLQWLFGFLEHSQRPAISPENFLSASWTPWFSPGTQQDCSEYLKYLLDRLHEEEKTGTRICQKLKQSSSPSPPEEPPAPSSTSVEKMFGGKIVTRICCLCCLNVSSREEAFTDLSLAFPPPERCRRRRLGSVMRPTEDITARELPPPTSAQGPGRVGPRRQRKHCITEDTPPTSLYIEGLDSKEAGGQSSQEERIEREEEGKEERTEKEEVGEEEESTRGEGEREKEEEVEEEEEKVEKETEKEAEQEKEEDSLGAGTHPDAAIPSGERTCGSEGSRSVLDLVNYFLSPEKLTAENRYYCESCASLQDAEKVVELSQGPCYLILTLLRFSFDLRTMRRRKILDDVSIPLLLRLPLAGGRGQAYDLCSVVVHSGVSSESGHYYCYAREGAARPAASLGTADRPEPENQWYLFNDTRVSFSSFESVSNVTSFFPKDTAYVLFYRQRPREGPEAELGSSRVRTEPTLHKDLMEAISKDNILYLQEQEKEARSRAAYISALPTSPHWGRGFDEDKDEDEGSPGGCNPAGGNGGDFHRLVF
In short: as §1

UniProt Q9UGI0 = molecular target: T4, UniProt Q9UGI0
T4 sequence (whole entry): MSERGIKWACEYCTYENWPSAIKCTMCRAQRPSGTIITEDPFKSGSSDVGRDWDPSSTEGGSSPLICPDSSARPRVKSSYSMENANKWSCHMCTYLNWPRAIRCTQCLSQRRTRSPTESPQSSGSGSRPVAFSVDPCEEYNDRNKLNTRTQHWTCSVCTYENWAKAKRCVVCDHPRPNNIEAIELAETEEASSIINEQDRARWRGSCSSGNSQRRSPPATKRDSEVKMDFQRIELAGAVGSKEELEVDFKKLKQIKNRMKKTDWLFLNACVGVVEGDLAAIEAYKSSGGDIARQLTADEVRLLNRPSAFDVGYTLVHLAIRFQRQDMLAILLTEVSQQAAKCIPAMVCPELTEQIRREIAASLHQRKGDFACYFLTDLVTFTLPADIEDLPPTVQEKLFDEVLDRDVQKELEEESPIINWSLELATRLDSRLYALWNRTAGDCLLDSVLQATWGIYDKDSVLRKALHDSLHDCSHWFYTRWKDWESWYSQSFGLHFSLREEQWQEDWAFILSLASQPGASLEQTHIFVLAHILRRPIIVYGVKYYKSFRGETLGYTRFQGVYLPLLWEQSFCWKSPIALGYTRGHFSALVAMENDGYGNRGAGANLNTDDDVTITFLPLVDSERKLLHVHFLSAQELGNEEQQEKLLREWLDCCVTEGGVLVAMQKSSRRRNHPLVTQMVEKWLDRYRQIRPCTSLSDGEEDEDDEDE
In short: as §1

YOD1 = molecular target: T5, YOD1 (UniProt Q5VVQ6)
T5 sequence (whole entry): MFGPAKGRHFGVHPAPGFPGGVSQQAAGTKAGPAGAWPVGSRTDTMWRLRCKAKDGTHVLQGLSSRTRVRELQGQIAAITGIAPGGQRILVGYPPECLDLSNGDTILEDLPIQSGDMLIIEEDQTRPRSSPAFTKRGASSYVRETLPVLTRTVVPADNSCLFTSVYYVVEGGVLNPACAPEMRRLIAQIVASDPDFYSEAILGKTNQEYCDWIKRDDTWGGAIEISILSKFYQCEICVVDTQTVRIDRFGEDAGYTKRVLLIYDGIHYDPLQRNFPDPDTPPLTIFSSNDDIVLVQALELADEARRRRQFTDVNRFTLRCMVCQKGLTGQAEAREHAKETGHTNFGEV
In short: as §1

Measured: log2 ratio of Biotin-Ahx-Ub-VS probe labelling

Chain of UniProt O00507 (O00507 whole entry): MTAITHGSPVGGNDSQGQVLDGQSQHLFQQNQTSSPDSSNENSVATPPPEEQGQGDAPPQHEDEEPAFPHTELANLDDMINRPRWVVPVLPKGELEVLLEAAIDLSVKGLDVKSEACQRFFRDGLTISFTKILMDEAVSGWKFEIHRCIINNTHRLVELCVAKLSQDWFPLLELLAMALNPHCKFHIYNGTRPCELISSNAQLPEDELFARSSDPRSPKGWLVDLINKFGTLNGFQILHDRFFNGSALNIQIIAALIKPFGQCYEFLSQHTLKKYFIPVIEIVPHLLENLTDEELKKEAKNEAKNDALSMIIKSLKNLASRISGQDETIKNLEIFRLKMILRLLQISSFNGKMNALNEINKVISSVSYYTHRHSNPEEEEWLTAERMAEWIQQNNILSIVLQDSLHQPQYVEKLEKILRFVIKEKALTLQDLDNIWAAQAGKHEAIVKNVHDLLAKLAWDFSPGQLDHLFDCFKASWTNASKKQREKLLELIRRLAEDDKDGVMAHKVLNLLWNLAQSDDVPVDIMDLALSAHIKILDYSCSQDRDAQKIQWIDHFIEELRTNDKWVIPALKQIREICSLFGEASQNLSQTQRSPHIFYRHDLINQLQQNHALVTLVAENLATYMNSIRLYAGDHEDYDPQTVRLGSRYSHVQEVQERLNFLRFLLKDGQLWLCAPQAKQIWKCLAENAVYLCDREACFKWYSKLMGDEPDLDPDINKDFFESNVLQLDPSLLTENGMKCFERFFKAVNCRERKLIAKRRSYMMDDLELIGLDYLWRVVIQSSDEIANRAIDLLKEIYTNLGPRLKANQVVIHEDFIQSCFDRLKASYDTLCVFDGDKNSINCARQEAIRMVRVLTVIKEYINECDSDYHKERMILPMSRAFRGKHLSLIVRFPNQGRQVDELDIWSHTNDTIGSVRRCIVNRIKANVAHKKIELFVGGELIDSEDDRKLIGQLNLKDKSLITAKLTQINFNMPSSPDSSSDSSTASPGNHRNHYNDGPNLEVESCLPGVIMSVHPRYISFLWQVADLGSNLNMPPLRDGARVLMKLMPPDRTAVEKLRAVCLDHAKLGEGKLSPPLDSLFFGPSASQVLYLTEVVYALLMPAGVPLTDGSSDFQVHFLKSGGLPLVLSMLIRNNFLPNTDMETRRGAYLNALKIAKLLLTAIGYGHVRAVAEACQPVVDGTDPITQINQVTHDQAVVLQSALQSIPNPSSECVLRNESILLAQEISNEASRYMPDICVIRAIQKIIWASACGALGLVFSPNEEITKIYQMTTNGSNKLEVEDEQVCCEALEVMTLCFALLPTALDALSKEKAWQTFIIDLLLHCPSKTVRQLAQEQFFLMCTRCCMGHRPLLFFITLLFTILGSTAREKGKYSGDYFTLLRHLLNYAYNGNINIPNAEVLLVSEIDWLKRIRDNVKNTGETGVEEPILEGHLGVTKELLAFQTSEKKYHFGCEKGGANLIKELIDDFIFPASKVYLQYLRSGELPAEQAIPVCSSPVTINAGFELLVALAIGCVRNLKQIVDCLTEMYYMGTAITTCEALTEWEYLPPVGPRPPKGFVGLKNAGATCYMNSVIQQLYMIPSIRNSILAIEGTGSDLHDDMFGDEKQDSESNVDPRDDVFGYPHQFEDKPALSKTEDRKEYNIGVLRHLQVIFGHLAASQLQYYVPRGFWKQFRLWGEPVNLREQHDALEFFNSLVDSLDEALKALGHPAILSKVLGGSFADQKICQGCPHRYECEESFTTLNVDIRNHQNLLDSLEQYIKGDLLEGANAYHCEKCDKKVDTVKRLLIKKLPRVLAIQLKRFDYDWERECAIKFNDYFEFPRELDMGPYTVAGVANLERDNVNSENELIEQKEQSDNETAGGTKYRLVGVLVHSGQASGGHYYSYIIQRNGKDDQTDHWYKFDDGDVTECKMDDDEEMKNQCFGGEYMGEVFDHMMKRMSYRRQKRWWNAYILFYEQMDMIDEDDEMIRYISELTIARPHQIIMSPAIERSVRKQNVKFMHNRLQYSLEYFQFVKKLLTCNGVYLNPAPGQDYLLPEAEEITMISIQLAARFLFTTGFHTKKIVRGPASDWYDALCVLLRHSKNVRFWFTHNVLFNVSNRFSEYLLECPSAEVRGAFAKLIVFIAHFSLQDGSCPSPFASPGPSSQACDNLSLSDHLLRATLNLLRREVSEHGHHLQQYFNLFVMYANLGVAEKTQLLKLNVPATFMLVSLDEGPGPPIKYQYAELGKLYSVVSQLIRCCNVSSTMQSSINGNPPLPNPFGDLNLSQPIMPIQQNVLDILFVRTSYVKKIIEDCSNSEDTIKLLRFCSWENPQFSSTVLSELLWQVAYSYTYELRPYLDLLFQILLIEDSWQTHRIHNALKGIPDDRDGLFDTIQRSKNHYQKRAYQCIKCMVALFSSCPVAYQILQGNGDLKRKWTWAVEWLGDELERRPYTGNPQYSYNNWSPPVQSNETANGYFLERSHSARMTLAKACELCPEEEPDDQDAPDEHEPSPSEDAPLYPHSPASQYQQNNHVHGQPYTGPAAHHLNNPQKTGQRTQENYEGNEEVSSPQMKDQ
Chain of UniProt O00487 (O00487 whole entry): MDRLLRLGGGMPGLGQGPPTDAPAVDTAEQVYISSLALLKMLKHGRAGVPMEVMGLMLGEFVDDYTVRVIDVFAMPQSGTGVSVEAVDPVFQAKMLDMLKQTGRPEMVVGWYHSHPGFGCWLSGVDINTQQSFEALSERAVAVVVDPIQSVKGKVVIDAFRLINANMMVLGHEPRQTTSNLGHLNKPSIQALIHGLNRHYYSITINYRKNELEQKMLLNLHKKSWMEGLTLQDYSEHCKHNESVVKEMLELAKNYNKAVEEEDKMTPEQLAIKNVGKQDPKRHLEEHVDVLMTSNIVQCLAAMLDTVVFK
Chain of UniProt P51784 (P51784 whole entry): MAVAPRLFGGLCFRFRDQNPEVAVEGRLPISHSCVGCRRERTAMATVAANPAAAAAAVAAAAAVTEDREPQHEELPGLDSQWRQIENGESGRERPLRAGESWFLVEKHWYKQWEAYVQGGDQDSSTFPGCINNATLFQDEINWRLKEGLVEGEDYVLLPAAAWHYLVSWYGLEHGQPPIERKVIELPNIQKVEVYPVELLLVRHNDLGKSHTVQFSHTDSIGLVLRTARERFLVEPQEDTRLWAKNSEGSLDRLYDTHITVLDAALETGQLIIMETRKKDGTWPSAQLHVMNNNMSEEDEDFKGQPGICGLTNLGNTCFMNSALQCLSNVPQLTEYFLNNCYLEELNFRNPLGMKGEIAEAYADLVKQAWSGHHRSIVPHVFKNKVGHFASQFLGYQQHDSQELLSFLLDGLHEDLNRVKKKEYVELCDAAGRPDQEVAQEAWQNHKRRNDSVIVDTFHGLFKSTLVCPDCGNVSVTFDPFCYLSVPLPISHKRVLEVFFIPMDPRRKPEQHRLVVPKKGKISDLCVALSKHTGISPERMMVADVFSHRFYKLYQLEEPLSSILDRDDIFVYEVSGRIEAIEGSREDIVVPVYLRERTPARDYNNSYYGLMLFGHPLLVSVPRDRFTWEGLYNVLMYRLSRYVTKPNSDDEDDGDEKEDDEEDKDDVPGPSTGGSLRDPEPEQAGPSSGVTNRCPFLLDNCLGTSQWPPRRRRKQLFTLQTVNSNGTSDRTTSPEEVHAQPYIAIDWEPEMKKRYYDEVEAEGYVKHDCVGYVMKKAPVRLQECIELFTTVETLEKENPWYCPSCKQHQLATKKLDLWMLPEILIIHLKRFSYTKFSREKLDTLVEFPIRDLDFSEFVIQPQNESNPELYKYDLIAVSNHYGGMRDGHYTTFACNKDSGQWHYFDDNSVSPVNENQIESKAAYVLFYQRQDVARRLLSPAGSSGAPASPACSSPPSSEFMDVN

CN1c2ccccc2C(NC(=O)CCl)CS1(=O)=O (centres undefined)
inactive: USP9X -0.252 | UniProt O00487 -0.206 | UniProt O00507 -0.0151 | UniProt P51784 -0.0186 | UniProt Q5T2D3 -0.275 | UniProt Q9P2H5 -0.164 | UniProt Q9UGI0 -0.46 | YOD1 -0.0718
active: UniProt Q8TE49 -2.63
